# Columns and labels:
# [1] = biological target: Tumor necrosis factor receptor superfamily member 10B (Homo sapiens) (UniProt O14763); assay: viability loss of caspase-8 NB7 cells with TRAIL – with/without TRAIL, luminescence panel, confirmation (AID 651596); conditions: NB7 neuroblastoma + caspase-8, TRAIL sensitization, NB7 Caspase-8, with TRAIL, mean of runs, at 10 µM, stronger effect = higher value
# [2] = as above; conditions: NB7 neuroblastoma + caspase-8, without TRAIL, NB7 Caspase-8, without TRAIL, mean of runs, at 10 µM
# [3] = biological target: Tumor necrosis factor receptor superfamily member 10B (Homo sapiens) (UniProt O14763); assay: compound enhancement of TRAIL-induced cell killing – NB7 cells plus caspase-8, luminescence, panel, dose response (AID 652002); conditions: NB7 neuroblastoma +caspase-8, TRAIL sensitization, luminescence viability, NB7+Caspase-8, with TRAIL, run 1; at 12.5 µM (top of the series)
# [4] = biological target: Tumor necrosis factor receptor superfamily member 10B (Homo sapiens) (UniProt O14763); assay: as above; conditions: NB7 neuroblastoma +caspase-8, TRAIL sensitization, luminescence viability, NB7+Caspase-8, with TRAIL, run 2; at 12.5 µM (top of the series)
# [5] = as above; conditions: NB7 neuroblastoma +caspase-8, no TRAIL, compound-alone cytotoxicity counter-screen, luminescence viability, NB7+Caspase-8, run 1; at 12.5 µM (top of the series) unless noted
# [6] = as above; conditions: NB7 neuroblastoma +caspase-8, no TRAIL, compound-alone cytotoxicity counter-screen, luminescence viability, NB7+Caspase-8, run 2; at 12.5 µM (top of the series) unless noted
# Chain of Tumor necrosis factor receptor superfamily member 10B (Homo sapiens) (O14763 whole entry, looked up): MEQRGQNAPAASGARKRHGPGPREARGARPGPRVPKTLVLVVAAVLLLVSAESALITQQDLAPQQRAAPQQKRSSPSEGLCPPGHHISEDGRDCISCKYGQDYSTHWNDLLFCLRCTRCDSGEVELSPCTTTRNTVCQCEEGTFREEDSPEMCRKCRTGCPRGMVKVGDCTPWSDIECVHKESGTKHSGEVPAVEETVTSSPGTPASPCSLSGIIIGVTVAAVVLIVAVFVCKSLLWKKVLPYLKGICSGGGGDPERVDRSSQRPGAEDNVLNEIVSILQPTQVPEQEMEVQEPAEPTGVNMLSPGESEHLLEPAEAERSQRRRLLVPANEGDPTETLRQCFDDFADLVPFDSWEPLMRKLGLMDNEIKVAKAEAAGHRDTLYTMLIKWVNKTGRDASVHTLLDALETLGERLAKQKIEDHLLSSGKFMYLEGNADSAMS
Compound,activity [1] [%],activity [2] [%],"activity, % sensitization [3] [%]","activity, % sensitization [4] [%]","activity, % sensitization [5] [%]","activity, % sensitization [6]"
CCOC(=O)c1cnc2c(-c3ccccc3)cnn2c1N,62.2,54.7,38.5,22.1,13.3,5.35%
Cc1ccc(NC(=O)c2ccc(CSc3nnnn3C)cc2)cc1,44.9,37.7,,,,
C/C(=N\NC(=O)c1csc(C)c1C)c1ccco1,46.9,40.4,34.8,13.8,22.5,-4.13%
Cc1cccc(Nc2nc(N)nc(CCl)n2)c1C,99,98.3,,,,
COc1ccc(/C=N/Nc2nc3ccccc3c(=O)n2-c2ccccc2)cc1OC,62.5,48.6,47.9,45.1,41,44.3%
CC(C)Nc1ncnc2c1cnn2-c1ccc(Cl)cc1,60.6,67.4,,,,
O=C(Nc1ccc2c(c1)OCO2)N1CCN(Cc2ccco2)CC1,78.8,75.2,,,,
CCc1ccc(/C=N/NC(=O)c2ccccn2)cc1,83.9,73,,,,
Cc1onc(C(=O)N2CCC(Cc3ccccc3)CC2)c1[N+](=O)[O-],97.8,98.1,,,,
CC1(C)N=C(N)N=C(N)N1c1ccc(Oc2ccc(Cl)cc2)c(Cl)c1,57.3,51,50.2,62.6,60.3,68.3% [at 6.25 µM]
CSc1nc2ccc(NC(=O)c3ccccn3)cc2s1,83.2,80,,,,
COc1ccc(C(=O)Nc2ccccc2C(=O)N/N=C/c2ccccn2)cc1OC,80.7,59.5,,,,
Cc1ccc(-c2cc(C(=O)N/N=C/c3ccc([N+](=O)[O-])o3)c3ccccc3n2)o1,83.8,73.7,,,,
Cc1nnc(NC(=O)c2nc(S(=O)(=O)Cc3ccccc3C)ncc2Cl)s1,94.7,89.8,,,,
Cc1cc(C)cc(C(=O)O/N=C(\N)c2ccc(Br)cc2)c1,89.5,89.5,,,,
c1ccc(COc2ncnc3c2ncn3CCCNCC(c2ccccc2)c2ccccc2)cc1,18.2,41.5,,,,
C(=C\c1ccco1)/c1nc2ccccc2[nH]1,57.9,31.6,-0.105,5.08,-6.68,-0.982%
Cc1nc2cc(NC(=O)c3ccco3)ccc2n1C,47.6,48,30.3,32.8,-8.74,21.3%
CCOC(=O)c1sc(NC(=O)Nc2ccc(F)cc2)nc1C,56.6,44.6,29,12.6,-5.48,-3.68%
O=C1Cc2c(-c3ccccc3)cc(-c3cccc(Cl)c3)nc2-c2ccccc2N1,52.9,39.5,-1.76,-0.0597,-14.1,-20.4%
Nc1ccccc1C(=O)NN=Cc1cccc([N+](=O)[O-])c1,66.6,42.9,44.8,53.8,-5.65,35.3%
Cc1nn(-c2ccccc2)c2nc(N)c(C#N)c(-c3ccc(F)cc3)c12,61.9,46.8,-8.21,4.3,6.23,37.2%
CSc1nc(N)n2nc(-c3ccc(Cl)cc3)cc2n1,63.9,45.2,-2.8,-10.2,0.419,-17.1%
Cc1ccc(NC(=O)c2ccccc2O)cc1,61,48.8,28,37.1,29,31.3%
COc1ccc(-c2nnc(SCC(=O)c3[nH]c(C)c(C(C)=O)c3C)o2)cc1,54.1,53.9,-37,-7.9,-20.2,-16.4%
O=C(c1cnc(Cl)c(Cl)c1)N1CCN(S(=O)(=O)c2ccc3ccccc3c2)CC1,45.5,25.1,-9.83,-9.66,3.76,-5.02%
Cn1nnc(NC(=O)c2ccc(C(C)(C)C)cc2)n1,58.1,51.8,47.5,61.4,-4.98,39.7%
NNC(=O)C1CCCn2c1nc1sc3c(c1c2=O)CCCC3 (stereo not given),51,52.8,5.3,-9.76,-17.6,12.5%
